Compound activity from PubChem.
mcGAS MS inh: inhibitors of Mus musculus cyclic GMP-AMP synthase, initial high-throughput assay, cell-free, RapidFire MS; recombinant mouse cGAS, cGAMP by RapidFire MS; inhibition, % at 12.5 µM; actives 0.18% (n = 130,000); AID 1259397, 2018;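 active = inhibition of cGAS enzyme activity at or above 60%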;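 note: enzyme stimulated by 45 bp dsDNA with ATP and GTP substrates; cGAMP share of summed cGAMP plus half ATP and half GTP signals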
Target sequence (Q8C6L5 whole entry, looked up): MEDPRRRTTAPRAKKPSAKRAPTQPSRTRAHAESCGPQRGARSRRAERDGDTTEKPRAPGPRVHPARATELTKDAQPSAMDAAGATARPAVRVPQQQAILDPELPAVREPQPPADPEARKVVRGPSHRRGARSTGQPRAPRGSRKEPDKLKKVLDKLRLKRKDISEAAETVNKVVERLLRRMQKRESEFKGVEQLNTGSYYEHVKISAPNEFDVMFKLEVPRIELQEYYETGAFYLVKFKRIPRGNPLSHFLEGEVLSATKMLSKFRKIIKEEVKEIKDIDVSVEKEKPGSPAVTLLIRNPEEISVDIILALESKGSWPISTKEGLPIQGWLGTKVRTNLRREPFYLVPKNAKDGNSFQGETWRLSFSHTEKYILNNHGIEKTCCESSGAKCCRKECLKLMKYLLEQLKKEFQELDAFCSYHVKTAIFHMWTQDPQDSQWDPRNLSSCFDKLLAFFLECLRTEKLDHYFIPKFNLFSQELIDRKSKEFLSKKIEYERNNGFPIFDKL
Numbers stand for hits; – = inactive; ! = repeats disagree. This is one part of a sample in which hits are shown more often than they occur.

SMILES	mcGAS MS inh
CC1CCc2c(sc3[nH]c(=S)n(Cc4ccco4)c(=O)c23)C1 (stereo not drawn)	–
O=c1[nH]n2c(=O)c3ccccc3nc2c2ccccc12	90.3
CCc1cccc(C)c1Nc1nnc(SCC#N)s1	–
CCCCCC(C)n1[nH]c(=O)c2c(C)cc(C)nc21 (stereo not drawn)	–
COC(=O)c1c(N)sc2c1CCC2	–
CC(=NO)C(C)N(O)C(C)C(C)=NO (stereo not drawn)	–
N#Cc1ccc(Oc2ccccc2F)c(F)c1	–
O=c1c2ccccc2nc2c3ccccc3c(NCc3ccccn3)nn12	–
CCCCn1c(N)cc(=O)[nH]c1=O	–
COc1ccc(C(=O)NCCNc2ccc(Nc3ccncc3)nn2)cc1OC	–
CCC(C(=O)NC)n1cnc(-c2ccccc2)c1-c1cnn2cccnc12 (stereo not drawn)	–
O=C(Nc1n[nH]c(=S)s1)c1cccs1	76.5
CCCc1cc(=O)[nH]c2n[nH]c(=S)n12	–
C#CCN(CC(=O)NC(C)(C#N)C1CC1)Cc1cccc(C)n1 (stereo not drawn)	–
COc1ccc(S(=O)C(C)c2ncc(C(C)(C)C)o2)cc1OC (stereo not drawn)	67.5
N#CC(=Cc1ccc(Br)cc1)c1nnc2n1CCCCC2	60.4
N#CC(=Cc1ccc(O)c(O)c1)c1nnc2n1CCCCC2	–
N#Cc1cc2[nH]c3ccccc3c2n(-c2ccc([N+](=O)[O-])cc2)c1=N	–
CC(C)(C)c1ccc(C(C)(C)C)c(-n2cnnc2)c1	–
Clc1ccc(Oc2ccnc3cc(Cl)ccc23)cc1	–
COCC(=O)N1CCN(C(=O)c2ccc(C)o2)CC1	–
CC(C)CNC(=O)C(F)(F)c1ccccn1	–
N#CC(=Cc1ccc(F)cc1)c1nnc2n1CCCCC2	–
Cc1ccc(S(=O)(=O)C(C)c2ncc(C(C)(C)C)o2)cc1C (stereo not drawn)	–
O=C(c1c[nH]c(=O)c(Cl)c1)N1CCOC(COc2cccc(C(F)(F)F)c2)C1 (stereo not drawn)	–
SMILES	mcGAS MS inh
O=c1cc(CCn2cccn2)nc(-c2ccc(CN3CCC[C@@H]3CO)cc2)[nH]1	89.0
CCCc1nnc2sc(-c3cc(C(C)C)[nH]n3)nn12	–
CN(C)C(=O)C1CCCN1Cn1[nH]c(-c2ccccc2)nc1=S (stereo not drawn)	–
N#Cc1ccc(COC(=O)CCNS(=O)(=O)c2cccs2)c(F)c1	–
Cc1nn(CC(=O)c2cc(C)n(C3CC3)c2C)c(N)c1C#N	–
O=C(COc1ccc(Cl)cc1)N(Cc1ccccn1)C1CCSC1 (stereo not drawn)	–
CCc1noc(CNc2cc3c(cc2Cl)OCCCO3)n1	–
CC(C)c1cc(-c2nn3c(C4COc5ccccc5O4)nnc3s2)n[nH]1 (stereo not drawn)	70.4
CC(CNC(=O)C1COc2ccccc2C1)N1CCN(c2ccccc2)CC1 (stereo not drawn)	–
CCC(=O)Nc1ccc(C(=O)Cn2cc(Br)cn2)cc1	–
COCCCC1CCN(Cc2nc(-c3ccccn3)no2)CC1	–
CCNC(=O)C1(C)CCCN(CC(=O)c2ccc(Br)cc2)C1 (stereo not drawn)	–
Cc1ccc(Cl)c2sc(N(CCN3CCOCC3)C(=O)c3ccc(C#N)cc3)nc12	–
CC(=O)CCN1C(=O)NC(C)(c2c(F)cccc2F)C1=O (stereo not drawn)	–
COC(=O)c1ccc(CN2C(=O)C(C)(C)ON=C2c2ccc(C)cc2)o1	–
O=C(O)c1ccccc1CN1CCCCC1CCn1cccn1 (stereo not drawn)	–
O=C(Nc1nnc(C2CC2)s1)c1cn(-c2ccc(Br)cc2)nn1	–
Cc1cccc(OCC(=O)Nn2cnc3c(cnn3-c3ccc(C)c(C)c3)c2=O)c1	–
Cc1noc(C)c1C(=O)Nc1cccc(OCC2CCCO2)c1 (stereo not drawn)	–
O=C(c1ccc(Cl)cc1)N1CCN(C(C(=O)N2CCc3ccccc3C2)C2CCCC2)CC1 (stereo not drawn)	–
CC1CC(C)CN(S(=O)(=O)c2ccc(C(=O)Nc3nc(C#N)c(C#N)[nH]3)cc2)C1 (stereo not drawn)	–
CCC1(O)CCCN(C(=O)c2ccc(OCC(=O)N3CCCCC3)cc2)C1 (stereo not drawn)	–
COC(=O)C1CCCN1C(=O)c1cc(-c2ccccc2)cs1 (stereo not drawn)	–
CN(C(=O)COc1ccc(C(N)=O)cc1)C1Cc2ccccc2C1	–
COc1ccc(-c2c(C#N)c(OCC(C)=O)nc3c2c(C)nn3-c2ccccc2)cc1	–
SMILES	mcGAS MS inh
Clc1ccc2c(Oc3ccc(Br)cc3)ccnc2c1	–
COCCN(Cc1cnn(C)c1)C(=O)c1c(F)ccc(OC)c1F	–
COc1cccc2c1C(=O)c1c(O)c3c(c(O)c1C2=O)C[C@@](O)(C(=O)CO)C[C@@H]3O[C@H]1C[C@H](N)[C@H](O)[C@H](C)O1	95.8
CC(C)Nc1nc(-c2ccc(Br)s2)cs1	–
OC[C@@H]1CCCN1Cc1csc(-c2ccc(Br)cc2)n1	–
O=C(c1ccc2ncccc2c1)N1CCCC(N2CCN(c3ccc(F)cc3)CC2)C1 (stereo not drawn)	–
O=C1c2c(O)ccc(O)c2C(=O)c2c(NCCNCCO)ccc(NCCNCCO)c21	83.3!
Cc1nn(-c2ccccc2)c(C)c1NC(=O)Cn1nc(-c2ccccc2)oc1=O	–
Cn1c(=NC(=O)c2cn(CC(N)=O)nn2)sc2ccccc21	–
N[n+]1cnn(CC(=O)c2ccccc2Br)c1	98.1
O=C1CSC(=NNC(=S)NCc2ccco2)N1	83.2
CCCOC(=O)C1=C(C)N(C)C(=O)NC1c1ccc([N+](=O)[O-])cc1 (stereo not drawn)	–
COC(=O)c1c(N)sc2c1CCCC2	–
CCN(CC)CCCC(C)Nc1c2ccc(Cl)cc2nc2ccc(OC)cc12 (stereo not drawn)	68.3!
COc1ccc(-c2ccc(C(=O)N3CCCC3)o2)c2cccnc12	86.0
CC1Cc2cc(-c3cc(COC(=O)C4CCN(S(C)(=O)=O)CC4)no3)ccc2O1 (stereo not drawn)	–
CCN(CC)CCCC(C)NCc1ccccc1OC (stereo not drawn)	–
Cc1nc(SC(C)C(=O)NC(N)=O)c(C#N)c(C)c1C (stereo not drawn)	–
CCC(=O)C(C#N)c1nnc(-c2ccccc2)s1 (stereo not drawn)	95.0
O=[N+]([O-])c1ccc2[nH]c(O)c(N=NCc3ccccc3)c2c1	–
CCOC(=O)c1cc(Cl)nc(Cl)c1C	–
CCCCNC(=O)c1cccc(NC(=O)C(C)(C)C)c1	–
N[n+]1cnn(CC(=O)c2ccc(Br)cc2Br)c1	82.6
Cc1csc(=O)n1CC(=O)OC(C)C(=O)Nc1ccnn1C(C)C (stereo not drawn)	–
O=C1NCCN2CCN(C(=O)CCc3ccc(-c4cccs4)o3)CC12 (stereo not drawn)	–
SMILES	mcGAS MS inh
CC(C)c1nc2oc3ccccc3c(=O)c2c(=O)n1-c1ccccc1	–
O=C(Nc1nc(-c2ccc(Cl)s2)cs1)c1cccs1	–
CNC(=O)c1ccc(-c2ccc(OC)c3ncccc23)s1	–
COc1cccc2c1C(=O)c1c(O)c3c(c(O)c1C2=O)C[C@@](O)(C(C)=O)C[C@@H]3OC1CC(N)C(O)C(C)O1 (stereo partly drawn)	93.3
Cn1c(-c2ccccc2)nnc1C(C#N)C(=O)C1CC=CCC1 (stereo not drawn)	–
CCCNC(=O)C1(C)CCN(CCC(=O)c2ccc(Br)cc2)C1 (stereo not drawn)	64.0
Fc1ccccc1N1CCN(Cn2[nH]c(-c3ccccc3)nc2=S)CC1	–
